Structures are written as SMILES.

Experiment [1] has as its system Human papillomavirus type 1a protein E7 (residues 44-93). The experiment can be described thus: HPV1a E7 fragment binders on microarrays, primary screen, biochemical, small-molecule microarray, residues 44-93, 635 nm fluorescence (AID 1108).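 Also: E7 fragment applied at 1 µg/mL in TBST for 1 h at 4 C; score combines spot fluorescence with its signal to noise ratio.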 As to conditions: small-molecule microarray binding, fluorescence 635 nm; higher = more signal.
The nature of experiment [2]: modulators of HCV replicon luciferase signal, primary screen, HCV replication inhibitor project, Huh7 cells, luciferase reporter (AID 1109).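 Also: huh7 hepatoma cells harbouring a luciferase neomycin HCV replicon reporter; luciferase luminescence as measure of HCV replicon replication; test concentration not given here.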 The settings on record: 48 h, higher = more signal.
For experiment [3], the target named is Left-right determination factor 2 (Homo sapiens) (UniProt O00292). Nature of the experiment: LEFTY2 binders on small-molecule microarrays, primary screen, biochemical, small-molecule microarray, 635 nm fluorescence scan (AID 1110). As to conditions: LEFTY2 binding, higher = more signal.
Left-right determination factor 2 (Homo sapiens), sequence (O00292 whole entry, looked up): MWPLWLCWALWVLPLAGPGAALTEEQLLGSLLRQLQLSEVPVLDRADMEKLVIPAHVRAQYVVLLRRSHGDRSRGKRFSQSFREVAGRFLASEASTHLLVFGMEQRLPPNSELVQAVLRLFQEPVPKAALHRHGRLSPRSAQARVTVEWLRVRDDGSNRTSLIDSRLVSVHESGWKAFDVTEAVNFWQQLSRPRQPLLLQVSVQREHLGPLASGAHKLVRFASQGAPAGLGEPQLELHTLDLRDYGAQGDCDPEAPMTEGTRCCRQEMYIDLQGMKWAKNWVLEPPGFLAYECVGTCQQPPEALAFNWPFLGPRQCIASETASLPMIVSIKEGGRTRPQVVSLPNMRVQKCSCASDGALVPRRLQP
For experiment [4], the target named is Calmodulin-1 (Homo sapiens) (UniProt P0DP23). The experiment can be described thus: CALM1 binders on microarrays, EGTA buffer, profiling panel, biochemical, small-molecule microarray, Cy5-labelled CALM1 (AID 1111).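 Also: labelled calmodulin applied in Tris saline Tween buffer holding calcium plus EGTA and DTT.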 The settings on record: Cy5-CALM1 binding fluorescence, higher = more signal.
Experiment [5] shares this target. Nature of the experiment: calcium-bound CALM1 binders on microarrays, profiling panel, artefact control for SMM control-protein annotation, biochemical, small-molecule microarray, Cy5-labelled CALM1, plus calcium (AID 1112).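 Also: score merges spot fluorescence with signal to noise from triplicate slides.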 As to conditions: Cy5-CALM1 binding fluorescence, higher = more signal.
A short description of experiment [6]: small-molecule microarray binders of probe aWnt5a, primary screen, biochemical, biotinylated probe, 635/667 nm fluorescence (AID 1113).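 Also: score merges 667 nm fluorescence intensity with signal-to-noise per printed feature.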 The settings on record: higher = more signal.
The nature of experiment [7]: small-molecule microarray binders of probe aShh, primary screen, biochemical, biotinylated probe, 635/667 nm fluorescence (AID 1114).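 Also: probe is biotin-labelled aShh protein from a stem cell growth factor screen; measures binding of labelled protein to compounds printed on the slide; score merges feature fluorescence at 667 nm with signal-to-noise.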 As to conditions: higher = more signal.
The nature of experiment [8]: small-molecule microarray binders of probe aNog, primary screen, biochemical, biotinylated probe, 635/667 nm fluorescence (AID 1115).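 Also: probe is biotinylated aNog protein used at 0.15 µg/mL for 1 h at 4 C; z-score combines 667 nm fluorescence of each spot with its signal to noise.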 The settings on record: higher = more signal.
In experiment [9] the target is Torsin-1A-interacting protein 1 (Homo sapiens) (UniProt Q5JTV8). Nature of the experiment: LAP1 binders from COS7 cell lysate, primary screen, small-molecule microarray, 635/667 nm fluorescence (AID 1116). As to conditions: COS7-hLAP1 lysate binding, 635 nm fluorescence, higher = more signal.
Torsin-1A-interacting protein 1 (Homo sapiens), sequence (Q5JTV8 whole entry, looked up): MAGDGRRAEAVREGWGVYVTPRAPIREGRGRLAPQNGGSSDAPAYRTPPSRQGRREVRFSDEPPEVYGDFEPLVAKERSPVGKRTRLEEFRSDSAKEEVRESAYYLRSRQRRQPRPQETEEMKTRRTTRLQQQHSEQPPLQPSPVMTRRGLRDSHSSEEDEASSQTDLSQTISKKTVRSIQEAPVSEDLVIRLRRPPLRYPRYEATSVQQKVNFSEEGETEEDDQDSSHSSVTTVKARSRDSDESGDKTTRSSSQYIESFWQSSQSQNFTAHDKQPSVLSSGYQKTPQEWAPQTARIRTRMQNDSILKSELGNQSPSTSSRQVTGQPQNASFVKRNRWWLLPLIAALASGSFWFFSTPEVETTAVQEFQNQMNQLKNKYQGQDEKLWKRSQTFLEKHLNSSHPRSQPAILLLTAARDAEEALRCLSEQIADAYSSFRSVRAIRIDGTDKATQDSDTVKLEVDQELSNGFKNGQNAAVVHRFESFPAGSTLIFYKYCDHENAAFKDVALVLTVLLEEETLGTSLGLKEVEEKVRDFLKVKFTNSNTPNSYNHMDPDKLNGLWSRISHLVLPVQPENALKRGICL
In experiment [10] the target is Alpha-bungarotoxin (Bungarus multicinctus) (UniProt P60615). The experiment can be described thus: alpha-bungarotoxin binders on microarray, profiling panel, artefact control for SMM control protein annotation, biochemical, small-molecule microarray, Alexa647 label, 635/667 nm fluorescence (AID 1117). The settings on record: alpha-BTX-A647 binding fluorescence, higher = more signal.
Alpha-bungarotoxin (Bungarus multicinctus), sequence (P60615 whole entry, looked up): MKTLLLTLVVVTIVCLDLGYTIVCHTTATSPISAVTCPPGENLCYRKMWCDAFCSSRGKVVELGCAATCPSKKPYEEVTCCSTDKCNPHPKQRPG

Turning to `CCN(CC)c1ccc(N2CC=CC34O[C@@H]5/C=C\CCC(C)OC(=O)C5[C@H]3C(=O)N(C(CO)C(C)C)[C@@H]4C2=O)cc1` (stereo not given in full), the composite z-score is -0.0747 in experiment [1]; -0.896 in experiment [3]; -0.55 in experiment [4]; -0.866 in experiment [5]; -0.062 in experiment [6]; 0.214 in [7]. Moreover, the composite z-score is -0.287 in [8], -0.251 in experiment [9] and 0.174 in experiment [10]. The molecule further had a z-score in experiment [2] of -0.668.

On to `C=CCNC(=O)[C@@H]1[C@H]2C(=O)O[C@H](c3ccccc3)[C@H](c3ccccc3)N2[C@H](c2ccc(OCCO)cc2)[C@@]12C(=O)Nc1ccc(C#CCCO)cc12`, for which the composite z-score in experiment [1] is 1.32; in experiment [3], 1.28; in [4], 1.44; in experiment [5] it was -0.0758; in experiment [6], 0.452; in experiment [7] it was 2.63. Besides, the composite z-score in [8] is 2.4; in experiment [9] it was 2.12; in [10], 1.68. This molecule came in with a z-score in [2] of -1.36.

Consider `C=CCOC(=O)[C@H]1[C@@H]2C(=O)O[C@@H](c3ccccc3)[C@@H](c3ccccc3)N2[C@@H](c2ccc(OCCOC(=O)[C@@H]3C[C@@H]4C(=O)N[C@@H](CCCCN(C)C)C(=O)N4[C@@H]3c3ccc(O)cc3)cc2)[C@]12C(=O)Nc1ccc(I)cc12`, for which the composite z-score was -0.562 in [1]; 0.698 in experiment [3]; 0.134 in experiment [4]; -0.547 in experiment [5]; -0.113 in [6]; 0.462 in experiment [7]. The composite z-score in experiment [8] worked out at 1.18; in [9], 1.36; in experiment [10], 1.32. For the same molecule, in experiment [2], the z-score is -2.99.

As to `CC[C@@H]1C=C(C(=O)O)[C@H](c2ccco2)N1S(=O)(=O)c1ccc(C)cc1`, the composite z-score is -0.11 in experiment [1]; -0.0532 in experiment [3]; -0.256 in experiment [4]; -0.841 in experiment [5]; -0.0529 in experiment [6]; -0.0146 in experiment [7]. The composite z-score in [8] is 0.0051; in [9], 0.018; in experiment [10], 0.396. The same molecule returned a z-score in experiment [2] of -1.22.

On to `CC(=O)NCCCC[C@@H]1NC(=O)[C@@H]2C[C@H](C(=O)NCCCCCCNC(=O)CS)[C@H](c3cccc(OCCO)c3)N2C1=O`, for which the composite z-score in [1] was 0.517; in experiment [3], 0.221; in experiment [4], 0.572; in experiment [5], 0.361; in [6], 0.0004; in [7] it was -0.142. For the same molecule, the composite z-score in experiment [8] is -0.196; in experiment [9], 0.16; in experiment [10], 0.505. Also, the z-score in experiment [2] was -0.938.

On to `C=CC[C@]1(C(=O)N2CCCCC2)N=C(c2ccc(OCCCO)cc2)O[C@H]1c1ccccc1`, for which the composite z-score in experiment [1] is 0.254; in experiment [3], 0.32; in experiment [4], 0.0382; in [5], -0.0541; in [6] it was 0.15; in experiment [7], -0.155. The composite z-score amounted to 2.28 in experiment [8], 1.55 in experiment [9] and 0.741 in [10]. The molecule further had a z-score in experiment [2] of -1.98.

Regarding `NC(=O)[C@@H]1[C@H]2C(=O)O[C@H](c3ccccc3)[C@H](c3ccccc3)N2[C@H](c2ccc(O)cc2)[C@@]12C(=O)Nc1ccc(C#CC3(O)CCCCCC3)cc12`, the composite z-score in [1] is 0.124; in [3], -0.0941; in [4], -0.363; in [5], 0.555; in [6], -0.202; in experiment [7] it was 0.0684. In addition, the composite z-score is 0.179 in experiment [8], 1.59 in experiment [9] and -0.115 in experiment [10]. Also, the z-score in experiment [2] is -0.293.

As for `O=C1O[C@H](c2ccccc2)[C@H](c2ccccc2)N2[C@H]1[C@@H](C(=O)NC[C@H](O)c1ccccc1)[C@]1(C(=O)Nc3ccccc31)[C@H]2c1ccc(OCCO)cc1`, the composite z-score was 1.38 in experiment [1]; 0.119 in [3]; 0.475 in experiment [4]; 0.245 in [5]; -0.0882 in experiment [6]; -0.167 in [7]. The composite z-score in [8] is 0.0821; in experiment [9], 1.5; in experiment [10] it was 1.33. The molecule also had a z-score in experiment [2] of -2.05.

Turning to `C=C(COC)/C(=C/C[C@@H](OC(C)=O)c1ccc(CO)o1)c1cnc2ccccc2c1`, the composite z-score in experiment [1] was 1.31; in experiment [3], 1.07; in [4], 0.0708; in experiment [5] it was -0.6; in experiment [6], -0.0425; in experiment [7] it was -0.0146. Further, the composite z-score in experiment [8] is 0.256; in experiment [9], 2.19; in experiment [10], 2.76. The z-score in experiment [2] is -0.638.

For `C=CCC(OC(C)=O)[C@@H]1[C@@H](N(Cc2ccc(-c3ccccc3)cc2)C(=O)Cc2ccc(F)cc2)c2cc(OCCCO)ccc2N1C(=O)c1ccc(-c2ccccc2)cc1` (stereo not given in full), the composite z-score in experiment [1] was -0.866; in [3], -0.177; in [4], -0.454; in experiment [5] it was 0.266; in [6] it was -0.1; in [7], 0.0048. The composite z-score is -0.143 in experiment [8], 0.205 in experiment [9] and -0.257 in experiment [10]. Further, in experiment [2], the z-score is -1.23.

Turning to `C=CCN(Cc1ccccc1)C(=O)C(c1cccs1)N(CCOCCO)C(=O)/C=C\C(=O)O` (stereo not given), the composite z-score in experiment [1] is -0.762; in experiment [3], -2.24; in experiment [4], -0.512; in experiment [5], 0.446; in experiment [6], -0.256; in experiment [7], -0.0035. The composite z-score is -0.0712 in experiment [8], -1.45 in experiment [9] and -1.82 in [10]. For the same molecule, in experiment [2], the z-score amounted to 0.448.

On to `[N-]=[N+]=NCc1ccccc1[C@@H]1OC(c2ccc(OCCCO)cc2)=N[C@]1(CCS(=O)(=O)c1ccccc1)C(=O)NCc1ccccc1`, for which the composite z-score in experiment [1] is 0.512; in experiment [3], 0.526; in [4] it was 1.02; in experiment [5] it was 0.222; in experiment [6], 0.301; in experiment [7], 0.487. The composite z-score in [8] came to 2.12; in [9], 0.142; in experiment [10] it was 2.18. In experiment [2], the z-score was -1.78.

`CCOC(=O)C1=CCC(c2ccccc2)N(S(=O)(=O)CC[Si](C)(C)C)C1` (stereo not given): the composite z-score is -0.312 in [1]; -0.262 in [3]; -0.0436 in experiment [4]; 0.0045 in experiment [5]; -0.208 in [6]; -0.262 in experiment [7]. In addition, the composite z-score was -0.338 in experiment [8], -0.28 in experiment [9] and 0.115 in [10]. The molecule also registered a z-score in experiment [2] of -0.327.

As to `COCCOC(=O)N1C(=O)[C@@]2(c3cc(C#CC4=CCCCC4)ccc31)[C@H](C(=O)Nc1nc3ccccc3s1)[C@H]1C(=O)O[C@H](c3ccccc3)[C@H](c3ccccc3)N1[C@@H]2c1ccc(OCCO)cc1`, the composite z-score in [1] is 1.05; in experiment [3], 0.269; in experiment [4], 0.792; in experiment [5], -0.171; in [6], -0.0685; in experiment [7], -0.196. Moreover, the results for the composite z-score in [8], in experiment [9] and in experiment [10] were -0.337, 0.47 and 0.387, respectively. In addition, the z-score in experiment [2] was -1.09.

The record behind these values is PubChem BioAssay.
